BAZ2B block = inhibitors of human BAZ2B bromodomain | Potency, µM (highest dose often 114 µM), actives largely listed as inhibitors | Q9UIF8 | 360,000 compounds, 4.4% hits | AlphaScreen BAZ2B-H3K14Ac peptide displacement | AID 504333; note: nearly all actives have a fitted effect of over 60% in size
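Inhibition is scored as reduced AlphaScreen emission. The BAZ2B/b-H3(5-23)K14Ac complex (50 nM each) in PBS pH 7.4, 0.01% Tween-20 meets compound (up to 110 uM) for 30 min at RT before bead addition.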
JMJD2A Tudor = blocks the human JMJD2A Tudor domain; O75164; AlphaScreen JMJD2A-Tudor / H3K4me3 peptide binding; Potency, µM (doses to about 114 µM), actives largely listed as inhibitors; 390,000 compounds, 4.4% hits; note: nearly all actives have a fitted effect of over 50% in size
Target sequence (O75164 whole entry, looked up, the tested form may be a part): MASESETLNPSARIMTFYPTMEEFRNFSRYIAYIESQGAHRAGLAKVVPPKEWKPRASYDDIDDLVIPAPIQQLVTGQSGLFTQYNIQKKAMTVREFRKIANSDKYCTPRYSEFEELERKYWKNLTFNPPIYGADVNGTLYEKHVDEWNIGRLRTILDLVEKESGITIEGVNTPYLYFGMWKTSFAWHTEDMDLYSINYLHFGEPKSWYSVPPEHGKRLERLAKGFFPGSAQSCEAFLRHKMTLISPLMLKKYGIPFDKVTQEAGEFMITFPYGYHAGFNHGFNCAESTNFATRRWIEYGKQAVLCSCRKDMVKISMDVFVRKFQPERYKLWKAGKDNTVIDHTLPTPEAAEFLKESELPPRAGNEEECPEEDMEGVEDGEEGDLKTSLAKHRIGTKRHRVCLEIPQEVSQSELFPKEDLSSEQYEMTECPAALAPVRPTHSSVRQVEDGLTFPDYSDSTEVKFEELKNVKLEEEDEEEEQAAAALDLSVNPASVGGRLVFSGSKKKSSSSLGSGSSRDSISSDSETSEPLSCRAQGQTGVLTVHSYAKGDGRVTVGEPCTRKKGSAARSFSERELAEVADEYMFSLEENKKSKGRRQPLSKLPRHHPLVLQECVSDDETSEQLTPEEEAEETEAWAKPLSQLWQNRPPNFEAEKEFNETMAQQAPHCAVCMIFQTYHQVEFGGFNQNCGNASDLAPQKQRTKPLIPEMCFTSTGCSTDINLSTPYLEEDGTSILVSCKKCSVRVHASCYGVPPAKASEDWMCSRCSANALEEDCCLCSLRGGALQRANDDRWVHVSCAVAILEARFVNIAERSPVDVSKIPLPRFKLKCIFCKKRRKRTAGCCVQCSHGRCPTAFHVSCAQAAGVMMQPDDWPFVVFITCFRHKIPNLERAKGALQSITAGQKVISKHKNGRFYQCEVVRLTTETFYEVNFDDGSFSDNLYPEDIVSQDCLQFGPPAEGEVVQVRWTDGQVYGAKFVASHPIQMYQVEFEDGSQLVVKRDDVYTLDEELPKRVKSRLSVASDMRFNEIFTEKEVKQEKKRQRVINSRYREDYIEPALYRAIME
HP1b chromo inh = HP1-beta chromodomain-methylated histone interaction inhibition; Potency, µM (series often up to 114 µM), actives largely listed as inhibitors; P83916; AID 540317; AlphaScreen HP1-beta / biotin-H3K9me3 peptide binding; 390,000 compounds, 0.56% hits; note: nearly all actives have a fitted effect of over 70% in size
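AlphaScreen: HP1-beta (50 nM) preformed 30 min with biotin-H3(1-18)K9me3 peptide (50 nM) in PBS pH 7.4, 0.01% Tween-20. Compound added for 30 min at RT, then streptavidin donor/nickel chelate acceptor beads (10 ug/mL) for 30 min.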
PLK1 PBD inh = PLK1 (human) polo-box domain binding inhibition | Potency, µM, usual class: inhibitors | Plk1 PBD binding of FITC phosphopeptide, fluorescence polarization | 360,000 compounds, 2.8% hits | AID 720504 | P53350; note: series mostly up to about 57 µM; nearly all actives have a fitted effect of over 65% in size
VDR inhibitor = inhibitors of human vitamin D receptor; Potency, µM, actives largely listed as inhibitors; VDR-SRC2-3 peptide fluorescence polarization, 2 h; P11473; 400,000 compounds, 0.93% hits
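Fluorescence polarization assay of small-molecule disruption of VDR binding to coregulator peptide SRC2-3. Compounds and controls pin-transferred, then read after 2 h incubation at ambient room temperature.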
G9a inh = inhibitors of human histone lysine methyltransferase G9a | 350,000 compounds, 8.8% hits | G9a H3K9 monomethylation, AlphaScreen, 2 h | Potency, µM (doses to about 102 µM), actives largely listed as inhibitors | AID 504332; note: nearly all actives have a fitted effect of over 75% in size
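Using a bead-based AlphaScreen, monomethylated H3K9 product from 2 h room-temperature reactions (G9a 20 nM, peptide 500 nM, SAM 20 uM) was detected with 0.5 ug/mL rabbit anti-H3K9me1 antibody.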
Hits are given with their value; n = inactive; u = inconclusive; x = no result given; [ ] = dose if it differs, or a comment. The list is not random: actives were taken first. Their share in the collection is about 11%. Calls come from the whole dose curve; as a rule, active = well fitted curve in the direction sought with a large enough effect; inconclusive = small, poorly fitted or top-dose-only effect, or another doubt; inactive = no such curve, though single readings can be large; an effect the other way counts as inactive or inconclusive.

SMILES | BAZ2B block | JMJD2A Tudor | HP1b chromo inh | PLK1 PBD inh | VDR inhibitor | G9a inh
CCCc1c(-c2ccccc2F)ncn1CCc1ccccc1OC | x | x | x | n | x | x
CCOC(=O)CCCCCC(=O)Nc1ccc2c(c1)C(=O)N([C@@H](C)CO)C[C@@H](C)[C@H](CN(C)C(=O)Nc1ccccc1)OCCCC[C@H](C)O2 | x | x | x | n | x | x
COc1ccc(N2CCN(CC(O)COCc3ccccc3)CC2)cc1 (stereo unspecified) | 56µM | u | n | n | n | 40µM
COc1ccc(C(=O)c2cn(CC(=O)Nc3cc(C)ccc3C)c3nc(C)ccc3c2=O)cc1 | n | n | n | x | n | n
COc1cc(CNc2ccc(N3CCOCC3)cc2)ccc1OCC(=O)NC(C)(C)C | n | u | n | n | n | x
O=C(CNC(=O)c1ccc([N+](=O)[O-])cc1)c1ccccc1 | n | n | n | n | n | n
COC(=O)Cn1c(C2CC(=O)N(c3c(C)cccc3C)C2)nc2ccccc21 (stereo unspecified) | n | n | n | x | n | 14µM
O=C(Nc1ccc2c(c1)OCO2)c1cc(C2CCCN(C(=O)C3CCCCC3)C2)on1 (stereo unspecified) | x | x | x | n | x | x
CCc1cc(=O)oc2cc(OCC(=O)NCc3ccccn3)ccc12 | n | u | n | 27µM | u | n
Cc1c(C(=O)N2CCN(Cc3ccccc3)CC2)oc2c1C(=O)CC(C)(C)C2 | 79µM | n | n | u | n | 35µM
O=C(CN1CCOCC1)Nc1nc2cc([N+](=O)[O-])ccc2s1 | n | u | n | n | n | n
O=C1C(Cl)=C(Nc2ccccc2O)C(=O)N1CCc1ccccc1 | 32µM | 50µM | u | 4.2µM | n | 3.2µM
O=C(c1ccc(F)cc1)N1CCN(c2ccc([N+](=O)[O-])cc2-n2cccc2)CC1 | u | u | n | n | n | 50µM
CCCOC(=O)Nc1ccc(N2CCCCC2)cc1 | 70.8µM | u | n | n | n | 8.91µM
O=c1c2c([N+](=O)[O-])cc([N+](=O)[O-])cc2sn1Cc1ccccc1 | 3.55µM | 4.47µM | u | 0.752µM | 22.4µM | 1µM
COc1ccc2[nH]c(C)c(CCNC(=S)Nc3ccc(F)cc3)c2c1 | x | u | n | n | n | 56.2µM
COc1ccc(N2CCN(S(=O)(=O)c3ccc(Cl)s3)CC2)cc1 | n | n | n | n | n | n
Cc1c(Cl)c([N+](=O)[O-])nn1CCCC(=O)Nc1sc2c(c1C#N)CCC2 | n | u | u | 30µM | u | u
O=C(NCc1ccc(F)cc1)n1cc(P(=S)(c2ccccc2)c2ccccc2)c2ccccc21 | x | n | x | x | x | x
Cc1ccc(-c2ccc(CCC(=O)O)o2)cc1 | n | u | n | u | u | u
COc1ccc(S(=O)(=O)Nc2cccc(-c3ccc(N4CCCCCC4)nn3)c2)c(OC)c1 | n | n | n | u | n | 45µM
Cc1csc(NC(=O)C2CCCC2)n1 | n | n | n | n | n | 39.8µM
O=C1Cc2cc(S(=O)(=O)N3CCN(c4ccc(C(F)(F)F)cc4)CC3)ccc2N1 | x | n | x | x | x | x
c1ccc(CCn2c(SCc3ccccc3)nnc2-c2ccncc2)cc1 | n | n | n | n | n | n
CCn1c(CNC(=O)COc2ccc(C(C)C)cc2)nnc1SCC(=O)Nc1cc(F)ccc1C | n | 28.2µM | n | n | n | u
SMILES | BAZ2B block | JMJD2A Tudor | HP1b chromo inh | PLK1 PBD inh | VDR inhibitor | G9a inh
CC(=O)OCCc1c(C)nc2nc[nH]n2c1=O | n | n | n | u | n | 50.1µM
Cc1nc2c3ccccc3nc(NNC(=O)CCC(=O)NC(C)C)n2n1 | n | n | n | n | n | n
O=C(NNc1ccccc1[N+](=O)[O-])Nc1ccc(Cl)c(Cl)c1 | u | n | n | n | n | 7.1µM
COc1ccc(NC(=O)CSc2nnc(-c3ccccc3C)n2N)cc1 | n | n | n | 21µM | u | 50µM
Cc1nn(CC(=O)NCCc2ccccc2)c(=O)c2nn(-c3ccccc3)c(C)c12 | n | n | n | x | n | n
COC1=NS(=O)(=O)c2ccccc21 | n | n | n | n | n | u
CCOC(=O)n1cc(-c2cnc(CNC(=O)C(C)(c3ccccc3)c3ccccc3)o2)c2ccccc21 | n | u | n | n | n | 45µM
CC(C)C(=O)NN(C(=O)C(C)C)c1nc2ccccc2s1 | n | n | n | n | n | n
O=C(NNc1c2ccccc2nc2ccccc12)c1ccccc1O | 7.94µM | u | n | n | n | u
COc1ccccc1Nc1nc(NCC2CCCO2)c2ccccc2n1 (stereo unspecified) | n | 50µM | n | u | n | n
COC(=O)c1ccc(Cn2cc([N+](=O)[O-])cn2)cc1 | n | n | n | n | n | n
Cc1ccc(OCCCSc2nc(-c3ccc(C(C)(C)C)cc3)nc3cc(=O)[nH]n23)cc1C | 45µM | 25µM | u | x | n | n
CC(C)(C)NC(=O)C(c1cccnc1)N(C(=O)c1ccc(Cl)nc1)C1CCCC1 (stereo unspecified) | 56µM | n | n | n | n | 2.8µM
C[C@H](N)c1nnc(SCc2c(Cl)cccc2Cl)o1 | u | n | n | n | n | u
Cc1ccc(/C=N/N2CCOCC2)s1 | n | n | n | n | n | n
COc1ccc(N2CCN(C(CNC(=O)C(=O)NC3CCCC3)c3ccco3)CC2)cc1 (stereo unspecified) | n | n | n | n | n | 7.1µM
CCCCOc1ccc(NC(=O)CSc2ccc(C(=O)O)cn2)cc1 | n | n | n | x | n | n
CCOC(=O)[C@]12CCCC=C1N(Cc1ccc3c(c1)OCO3)C(=O)[C@H](CC(=O)NCCc1ccccc1OC)C2 | x | x | x | n | x | x
COc1ccc(OC)c(Nc2c3c(nc4ccccc24)CCC3)c1 | n | u | n | n | n | n
CCNc1ncc2nc(-c3cc(F)cc(F)c3)c(=O)n(CCc3ccccc3)c2n1 | x | x | x | x | u | n[0.501 µM]
Cc1cc(C)nc(N/N=C/c2ccccc2OCc2cccc(Br)c2)n1 | n | n | n | n | n | n
COc1ccc(CCNC(=O)CSc2nc3ccccc3nc2Cc2ccc(Cl)cc2)cc1OC | n | n | n | x | n | n
COc1ccc(NC2CCCN(C(=O)CCC(=O)c3ccc(F)cc3)C2)cc1 (stereo unspecified) | 39.8µM | u | n | n | n | x
S=C(NCc1ccccn1)Nc1ccccc1 | 79.4µM | n | n | n | n | n
Cc1ccc(/C(CSc2nccn2-c2ncc(C(F)(F)F)cc2Cl)=N\O)cc1 | n | n | n | n | n | n
COc1ccccc1NS(=O)(=O)/C=C/c1ccccc1 | n | n | n | n | n | n

Assay outcomes: PubChem BioAssay, National Center for Advancing Translational Sciences (NCATS)
